According to PubChem BioAssay AID492964 (The Scripps Research Institute Molecular Screening Center, 2010):
Hit rate of the full screen: of about 1,800 compounds, about 880 (49%) were called active. The set was probably picked from earlier hits. Only a sample is shown. Values without a mark were called inactive. No stated cut-off is given here; in the data, active means inhibition above about 55%; inactive means the rest.

Molecular target: Orexin/Hypocretin receptor type 1 (Homo sapiens) (UniProt O43613)
Sequence (O43613 whole entry, looked up): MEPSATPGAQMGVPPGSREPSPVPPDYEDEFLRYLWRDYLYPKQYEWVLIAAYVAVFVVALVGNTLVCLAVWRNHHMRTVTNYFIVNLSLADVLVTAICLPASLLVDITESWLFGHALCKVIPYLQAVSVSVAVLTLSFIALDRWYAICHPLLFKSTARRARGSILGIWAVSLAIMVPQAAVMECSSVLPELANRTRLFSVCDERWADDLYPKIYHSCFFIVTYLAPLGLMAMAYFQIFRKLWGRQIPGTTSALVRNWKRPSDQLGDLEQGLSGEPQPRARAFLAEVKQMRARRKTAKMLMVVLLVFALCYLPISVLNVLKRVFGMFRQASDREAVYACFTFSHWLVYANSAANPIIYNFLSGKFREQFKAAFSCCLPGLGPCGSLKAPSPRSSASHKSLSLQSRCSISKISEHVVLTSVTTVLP
Assay: OX1R (HCRTR1) antagonists, confirmation, cell-based, HTRF (AID 492964);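 further: CHO cells expressing OX1R stimulated with orexin A at about EC80; 0% = agonist challenge alone and 100% = reference antagonist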
Conditions: OX1R-expressing cells, HTRF antagonist assay; at 6.6 µM; hits give high values

Compound | inhibition
Nc1nc(-c2sc3nc4c(cc3c2N)CCCC4)nc(N2CCOCC2)n1 | 94.8% (active)
CC(C)CC[n+]1ccn(C2=C([O-])c3ccccc3C(=O)/C2=N\S(=O)(=O)c2ccccc2)c1 | 51.6%
Cc1ccc2c(c1)nnc1nnc(SCC(=O)O)n12 | 63.9% (active)
COc1cccc(/C=N/NC(=O)c2[nH]nc3c2CCc2ccccc2-3)c1O | 55% (active)
Cc1ccccc1S(=O)(=O)N1[C@@H](c2cccc(Cl)c2)C(C(=O)O)=CC[C@H]1c1ccc(Cl)cc1 | 87.4% (active)
CC(=O)N/N=C/c1cc2c(cc1[N+](=O)[O-])OCO2 | 34.2%
C=CCn1c(SCC(=O)Nc2nc3ccccc3s2)nnc1-c1ccccc1O | 76.1% (active)
CN1CCN(/N=C/c2ccc(-c3ccc([N+](=O)[O-])cc3)o2)CC1 | 26.4%
NS(=O)(=O)c1ccc(CCNC(=O)c2ccc([N+](=O)[O-])cc2[N+](=O)[O-])cc1 | 84.6% (active)
N#Cc1nc(-c2cccc3ccccc23)oc1N | 60.8% (active)
O=C(Nc1nnc(C2=COCCO2)o1)c1ccc([N+](=O)[O-])s1 | 49.7%
Cc1cc(-c2ccc(C)c(S(=O)(=O)NC(C)Cc3ccco3)c2)on1 (stereo unspecified) | 30.2%
Cc1cc(=O)oc(C)c1C(=O)NCCN(C)Cc1ccccc1 | 12.3%
O=C(O)CCC(=O)Nc1nc2ccc([N+](=O)[O-])cc2s1 | 50.8%
Cc1cccc(NS(=O)(=O)c2cccc(C(=O)NNC(=O)c3ccccc3O)c2)c1 | 30.5%
O=C(Nc1ccc2sc3ccccc3c(=O)c2c1)c1ccccc1Cl | 95.8% (active)
Cc1cccc(NC(=O)Nc2cccc(Oc3c(F)c(F)c(F)c(F)c3F)c2)c1 | 35.4%
COc1ccc(CCNC(=O)/C(C#N)=C2\N=C(NC(=O)c3cccs3)c3ccccc32)cc1 | 19.5%
CCOc1ccc(NC(=O)CCS(=O)(=O)c2cccc3nsnc23)cc1 | 31.9%
CCOc1cc(/C=C(\C#N)c2nc(-c3cccs3)c(NC(C)=O)s2)ccc1O | 73.3% (active)
CCOc1ccc(CCNC(=O)C(CC)n2nc(C)n3c(cc4sccc43)c2=O)cc1OCC (stereo unspecified) | 81.6% (active)
COc1ccc2sc(-c3ccc(N(C)C)cc3)c(C#CCO)c2c1 | 62.2% (active)

Compound | inhibition
Cc1cc(C(=O)NC2CCCc3c2cnn3-c2cccc(C)c2C)c(C)o1 (stereo unspecified) | 63.8% (active)
O=C(NCc1ccco1)C1CCCN(S(=O)(=O)c2cccc3nonc23)C1 (stereo unspecified) | 16.2%
CC(C)(C)NC(=O)CN(C(=O)c1csnn1)c1ccccc1-c1ccccc1 | 55.5% (active)
Cc1c(/C=N\NC(=O)c2cc3ccccc3o2)c2ccccc2n1C | 83.1% (active)
O=C(Oc1ccccc1C(=S)N1CCCCC1)c1cc([N+](=O)[O-])cc([N+](=O)[O-])c1 | 35.2%
CC(=O)c1cccc(NC(=O)C2CCCN2S(=O)(=O)c2cccc3nsnc23)c1 (stereo unspecified) | 101% (active)
COc1ccc(N2CC(C(=O)NCCN3C(=O)S/C(=C\c4cccnc4)C3=O)CC2=O)c(OC)c1 (stereo unspecified) | 106% (active)
CC(=O)Nc1ccc(Nc2c([N+](=O)[O-])cc(S(C)(=O)=O)cc2[N+](=O)[O-])cc1 | 46.9%
COc1ccc2[nH]c(=O)c(CNc3ccc(C)c(C)c3)cc2c1 | 31.3%
Cn1cnnc1Sc1ccc(S(C)(=O)=O)cc1[N+](=O)[O-] | 42.5%
O=C(N/N=C/c1c(Cl)[nH]c2ccccc12)c1sc2ccccc2c1Cl | 92.5% (active)
COc1cc(C(=S)N2CCOCC2)cc(OC)c1OC(=O)c1ccc([N+](=O)[O-])cc1[N+](=O)[O-] | 88.1% (active)
CC(C)(C)NC(=O)Cn1cnc2cc([N+](=O)[O-])ccc2c1=O | 43.3%
COCCNC(=O)Nc1ccc2nc(-c3ccco3)c(-c3ccco3)nc2c1 | 32.4%
O=C(Nc1cccc2cccnc12)c1cccc(N2C(=O)CCC2=O)c1 | 86.1% (active)
O=C(NC(Cc1c[nH]c2ccccc12)C(=O)N/N=C/c1ccc(Br)cc1)c1cccs1 (stereo unspecified) | 81.2% (active)
c1ccc(-c2nc(NCc3ccco3)c3ccccc3n2)cc1 | 64% (active)
COC(=O)N/N=C/c1c[n+]([O-])c2ccccc2[n+]1[O-] | 69.1% (active)
CCn1c(O)c(N=NC2=NC(=O)CS2)c2cc(C)ccc21 | 28.9%
O=C(CN1C(=O)c2cccc3cccc(c23)C1=O)N1CCCCC1 | 33.8%
CSCCC(NC(=O)c1cc([N+](=O)[O-])cc([N+](=O)[O-])c1)c1nc2ccccc2[nH]1 (stereo unspecified) | 46.4%
COC(=O)c1sccc1NC(=O)CSc1ccccc1NS(=O)(=O)c1cc(Cl)ccc1Cl | 67.1% (active)

Compound | inhibition
COc1cccc(/C=C/c2ccc3ccccc3n2)c1OC(C)=O | 37.3%
CCn1c(SCC(=O)c2ccc3ccccc3c2)nnc1-c1cccs1 | 81.2% (active)
Cn1c(N)c(C(=O)COC(=O)c2ccc3ccccc3c2)c(=O)n(C)c1=O | 63.3% (active)
Cc1ccc(Nc2nc(CSc3nnnn3-c3ccccc3)cc(=O)[nH]2)cc1 | 22.3%
Nc1[nH][nH]c(=O)c1N=Nc1ccc2c(c1)OCO2 | 34.5%
Cc1cccn2c(=O)c3cc(C#N)c(=NC(=O)c4cccnc4)n(CC4CCCO4)c3nc12 (stereo unspecified) | 44.2%
COc1cccc(N=c2oc3c(C)ncc(CO)c3cc2C(N)=O)c1 | 51.7%
Nc1nc(COC(=O)CCC(=O)c2ccc(Cl)cc2)nc(Nc2ccccc2)n1 | 38.7%
COc1cccc(C(=O)NC(=O)Nc2nc(C)cc(C(F)(F)F)n2)c1 | 57.7% (active)
O=C(Nc1ccccc1Cl)/C(Cl)=C(\Cl)S(=O)c1ccccc1 (stereo unspecified) | 89.9% (active)
COc1cc(OC)c(NC(=O)c2ccc(Br)o2)cc1Cl | 66.4% (active)
O=C(/C=C/c1ccco1)Nc1cccc(-c2nc3ccccc3[nH]2)c1 | 59% (active)
Cc1ccc([C@@H]2CC=C(C(=O)O)[C@H](c3cccc(Cl)c3)N2S(=O)(=O)c2ccc(C)cc2)cc1 | 82.8% (active)
S=c1[nH]nc(-c2cc(-c3ccccc3)n[nH]2)n1/N=C/c1c2ccccc2cc2ccccc12 | 60% (active)
CCn1c(C)nc2c1C(=O)c1ccccc1C2=O | 69.9% (active)
COc1cc2ccccc2cc1C(=O)Nc1ccc(N2CCOCC2)cc1 | 56.8% (active)
O=C(N/N=C/c1sc(N2CCCCC2)nc1-c1cccs1)c1cccnc1 | 89.2% (active)
N#C/C(=C1\CCCN1)c1nc(-c2ccccc2)cs1 | 94% (active)
COc1cccc(/C=N/Nc2cc(C)nc(-c3ccccc3O)n2)c1O | 92.3% (active)
Cc1oc2c(c1C(=O)N1CCOCC1)C(=O)c1ccccc1C2=O | 78.8% (active)
COC(=O)CNC(=O)c1ccc2c(c1)S(=O)(=O)c1ccccc1C2=O | 63% (active)
CCC(=O)N(C)C(c1ccccc1Cl)c1nnnn1-c1c(C)cccc1C (stereo unspecified) | 64% (active)

Compound | inhibition
CC(=O)Oc1ccc(C(C)=O)c2c1OCCO2 | 19.2%
O=C(Nc1nnc(-c2ccccc2)o1)c1cc(-c2cccs2)nc2ccccc12 | 75.6% (active)
CN(C(=O)CSc1nnc(-c2n[nH]c3ccccc23)o1)c1ccccc1 | 35%
COc1ccc2oc(=O)c(C(=O)NCc3ccccn3)cc2c1 | 35.8%
COCCCNC(=S)NC(=O)c1ccc([N+](=O)[O-])cc1 | 50.2%
CCOc1ccc(/C=C/C(=O)OCC(=O)c2ccccc2OC)cc1OC | 58.8% (active)
CCn1c(=N)c(C(=O)NCCCOC)cc2c(=O)n3cccc(C)c3nc21 | 47.5%
N#CC(=C1SC=CS1)c1nc(-c2ccccc2)cs1 | 92.5% (active)
C[n+]1ccccc1C1CCCC/C1=N\Nc1ccc([N+](=O)[O-])cc1[N+](=O)[O-] (stereo unspecified) | 35.2%
C/C(N)=C(/C#N)C(=O)COC(=O)c1cc(-c2ccc(C)cc2)nc2ccccc12 | 27.5%
Cc1cc(C)cc(NC(=O)C2CCCN2S(=O)(=O)c2cccc3cccnc23)c1 (stereo unspecified) | 88.2% (active)
COc1ccc(S(=O)(=O)NC(C)c2ccccc2)cc1C(=O)N1CCCCC1 (stereo unspecified) | 72.9% (active)
COc1ccc(N(C)C(=O)CCS(=O)(=O)c2cccc3nsnc23)cc1 | 38.3%
CC(NC(=O)c1cccc2ccccc12)c1ccc2c(c1)CCCC2 (stereo unspecified) | 64.9% (active)
COc1ccc(CCn2c(NCCCN3CCOCC3)nc3c2c(=O)[nH]c(=O)n3C)cc1 | 15.3%
COc1ccccc1N1CC(C(=O)Nc2ccc(S(=O)(=O)N3CCOCC3)cc2)CC1=O (stereo unspecified) | 16.2%
O=C(c1ccncc1)c1ccc([N+](=O)[O-])cc1 | 53.2%
O=C(OC1CCOC1=O)c1ccc(-c2nc3ccccc3s2)s1 (stereo unspecified) | 98.5% (active)
O=C(Cc1ccccc1)N1CCN(S(=O)(=O)c2ccc([N+](=O)[O-])cc2)CC1 | 61.2% (active)
Nc1ccc2nc3c(=O)[nH]c(=S)[nH]c3nc2c1 | 47.3%
